This note sets out measurements from the supplement of paper PMC12819154, “High-throughput peptide-centric local stability assay extends protein–ligand identification to membrane proteins, tissues and bacteria” (Nature Structural & Molecular Biology, 2025).

UniProt O75494, sequence (O75494 whole entry): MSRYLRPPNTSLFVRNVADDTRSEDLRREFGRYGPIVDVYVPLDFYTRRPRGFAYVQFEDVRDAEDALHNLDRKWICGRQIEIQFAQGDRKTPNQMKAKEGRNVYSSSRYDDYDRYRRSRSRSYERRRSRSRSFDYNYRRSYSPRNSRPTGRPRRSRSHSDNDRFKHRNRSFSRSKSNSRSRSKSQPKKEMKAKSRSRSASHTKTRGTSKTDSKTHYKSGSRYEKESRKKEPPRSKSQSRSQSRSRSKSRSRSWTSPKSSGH
UniProt P19525, sequence (P19525 whole entry): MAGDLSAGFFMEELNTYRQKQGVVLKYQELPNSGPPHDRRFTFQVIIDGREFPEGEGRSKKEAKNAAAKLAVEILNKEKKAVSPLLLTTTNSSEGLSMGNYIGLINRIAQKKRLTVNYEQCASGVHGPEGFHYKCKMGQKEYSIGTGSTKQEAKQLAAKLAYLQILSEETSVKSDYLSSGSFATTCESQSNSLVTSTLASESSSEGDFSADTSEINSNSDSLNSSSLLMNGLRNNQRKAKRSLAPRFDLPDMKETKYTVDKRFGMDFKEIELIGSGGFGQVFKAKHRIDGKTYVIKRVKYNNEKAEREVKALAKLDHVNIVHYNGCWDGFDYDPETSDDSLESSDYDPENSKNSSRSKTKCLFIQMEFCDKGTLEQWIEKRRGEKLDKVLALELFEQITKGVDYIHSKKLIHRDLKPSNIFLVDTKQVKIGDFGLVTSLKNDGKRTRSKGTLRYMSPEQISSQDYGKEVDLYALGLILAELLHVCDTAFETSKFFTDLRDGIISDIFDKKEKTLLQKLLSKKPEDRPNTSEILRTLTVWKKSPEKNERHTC
UniProt O75153, sequence (O75153 whole entry): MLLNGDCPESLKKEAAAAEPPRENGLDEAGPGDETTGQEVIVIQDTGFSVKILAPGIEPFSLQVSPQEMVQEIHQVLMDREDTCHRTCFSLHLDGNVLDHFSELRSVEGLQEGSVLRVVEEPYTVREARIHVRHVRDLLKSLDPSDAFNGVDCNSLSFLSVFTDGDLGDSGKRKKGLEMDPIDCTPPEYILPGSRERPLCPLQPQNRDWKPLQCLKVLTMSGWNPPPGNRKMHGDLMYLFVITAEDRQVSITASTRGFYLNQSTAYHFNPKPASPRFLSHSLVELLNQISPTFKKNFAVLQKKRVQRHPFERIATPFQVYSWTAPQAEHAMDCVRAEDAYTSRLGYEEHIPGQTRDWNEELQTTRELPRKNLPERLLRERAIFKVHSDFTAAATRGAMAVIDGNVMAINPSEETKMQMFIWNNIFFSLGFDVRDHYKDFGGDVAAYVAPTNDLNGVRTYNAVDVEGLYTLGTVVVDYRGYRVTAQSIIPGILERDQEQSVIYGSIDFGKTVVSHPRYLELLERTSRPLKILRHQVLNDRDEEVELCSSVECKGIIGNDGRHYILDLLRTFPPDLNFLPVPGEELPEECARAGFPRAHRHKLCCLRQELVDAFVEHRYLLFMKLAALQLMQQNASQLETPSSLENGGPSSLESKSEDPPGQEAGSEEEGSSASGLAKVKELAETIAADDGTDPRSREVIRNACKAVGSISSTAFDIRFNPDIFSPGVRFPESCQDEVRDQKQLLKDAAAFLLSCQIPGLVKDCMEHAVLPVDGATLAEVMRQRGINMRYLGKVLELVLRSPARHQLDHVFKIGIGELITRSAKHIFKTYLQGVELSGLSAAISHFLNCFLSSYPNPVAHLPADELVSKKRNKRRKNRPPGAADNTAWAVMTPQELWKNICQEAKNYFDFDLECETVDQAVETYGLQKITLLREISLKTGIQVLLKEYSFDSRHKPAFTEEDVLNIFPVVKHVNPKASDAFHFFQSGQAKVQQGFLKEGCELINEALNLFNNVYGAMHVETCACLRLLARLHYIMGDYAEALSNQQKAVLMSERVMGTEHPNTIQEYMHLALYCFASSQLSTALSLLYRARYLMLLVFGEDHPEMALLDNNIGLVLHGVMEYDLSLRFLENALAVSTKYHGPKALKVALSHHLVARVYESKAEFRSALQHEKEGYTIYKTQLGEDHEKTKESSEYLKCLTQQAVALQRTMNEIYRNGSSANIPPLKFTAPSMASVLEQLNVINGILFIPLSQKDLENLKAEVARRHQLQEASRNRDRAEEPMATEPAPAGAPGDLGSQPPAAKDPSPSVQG
UniProt Q96CB8, sequence (Q96CB8 whole entry): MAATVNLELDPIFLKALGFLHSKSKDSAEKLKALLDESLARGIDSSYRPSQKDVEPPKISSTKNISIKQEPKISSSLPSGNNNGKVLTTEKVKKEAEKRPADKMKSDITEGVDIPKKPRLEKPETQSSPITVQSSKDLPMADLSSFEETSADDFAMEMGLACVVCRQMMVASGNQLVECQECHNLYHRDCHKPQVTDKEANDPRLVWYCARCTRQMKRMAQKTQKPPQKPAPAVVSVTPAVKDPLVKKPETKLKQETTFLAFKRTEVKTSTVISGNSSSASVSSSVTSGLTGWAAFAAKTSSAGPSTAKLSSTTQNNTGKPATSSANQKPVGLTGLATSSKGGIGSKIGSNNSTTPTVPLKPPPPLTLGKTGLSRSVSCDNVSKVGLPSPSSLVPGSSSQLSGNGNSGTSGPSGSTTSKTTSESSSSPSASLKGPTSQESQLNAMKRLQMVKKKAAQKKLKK
UniProt Q96SB4, sequence (Q96SB4 whole entry): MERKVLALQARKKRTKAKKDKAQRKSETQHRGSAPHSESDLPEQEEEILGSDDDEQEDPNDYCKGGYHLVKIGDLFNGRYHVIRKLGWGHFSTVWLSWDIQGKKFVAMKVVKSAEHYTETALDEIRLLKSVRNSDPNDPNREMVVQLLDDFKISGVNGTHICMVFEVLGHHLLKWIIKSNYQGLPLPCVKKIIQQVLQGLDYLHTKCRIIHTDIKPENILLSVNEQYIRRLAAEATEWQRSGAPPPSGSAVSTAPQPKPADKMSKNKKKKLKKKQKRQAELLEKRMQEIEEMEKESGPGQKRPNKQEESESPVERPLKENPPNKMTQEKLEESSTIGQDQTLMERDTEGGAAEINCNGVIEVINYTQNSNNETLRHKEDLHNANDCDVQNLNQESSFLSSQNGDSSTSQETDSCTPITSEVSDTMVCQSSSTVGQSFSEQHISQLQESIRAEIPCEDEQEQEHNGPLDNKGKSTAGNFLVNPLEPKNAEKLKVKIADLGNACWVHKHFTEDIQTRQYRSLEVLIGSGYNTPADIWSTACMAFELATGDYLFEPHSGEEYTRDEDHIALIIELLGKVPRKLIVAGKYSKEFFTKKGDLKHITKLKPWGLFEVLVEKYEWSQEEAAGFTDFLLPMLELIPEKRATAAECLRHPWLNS
UniProt P42696, sequence (P42696 whole entry): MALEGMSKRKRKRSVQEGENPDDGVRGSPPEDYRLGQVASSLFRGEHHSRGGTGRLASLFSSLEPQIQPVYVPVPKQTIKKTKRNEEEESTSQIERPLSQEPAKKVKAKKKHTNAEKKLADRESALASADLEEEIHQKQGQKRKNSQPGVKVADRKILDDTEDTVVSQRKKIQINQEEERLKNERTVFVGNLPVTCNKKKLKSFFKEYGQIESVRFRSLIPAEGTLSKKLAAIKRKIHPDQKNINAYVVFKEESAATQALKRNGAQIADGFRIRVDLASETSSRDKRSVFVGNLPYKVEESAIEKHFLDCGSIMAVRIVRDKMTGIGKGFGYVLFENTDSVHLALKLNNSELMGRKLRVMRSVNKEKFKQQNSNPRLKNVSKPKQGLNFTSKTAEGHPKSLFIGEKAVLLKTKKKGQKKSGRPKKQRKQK
UniProt P61962, sequence (P61962 whole entry): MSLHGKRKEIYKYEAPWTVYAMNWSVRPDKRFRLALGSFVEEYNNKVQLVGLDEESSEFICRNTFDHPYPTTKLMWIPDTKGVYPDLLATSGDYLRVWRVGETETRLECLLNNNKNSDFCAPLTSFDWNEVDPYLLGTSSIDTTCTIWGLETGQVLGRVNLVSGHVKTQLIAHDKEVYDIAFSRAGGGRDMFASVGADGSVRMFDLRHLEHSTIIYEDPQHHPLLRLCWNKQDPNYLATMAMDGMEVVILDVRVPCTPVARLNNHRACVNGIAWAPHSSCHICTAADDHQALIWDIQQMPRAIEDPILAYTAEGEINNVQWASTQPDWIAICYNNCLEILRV
UniProt Q8NEB9, sequence (Q8NEB9 whole entry): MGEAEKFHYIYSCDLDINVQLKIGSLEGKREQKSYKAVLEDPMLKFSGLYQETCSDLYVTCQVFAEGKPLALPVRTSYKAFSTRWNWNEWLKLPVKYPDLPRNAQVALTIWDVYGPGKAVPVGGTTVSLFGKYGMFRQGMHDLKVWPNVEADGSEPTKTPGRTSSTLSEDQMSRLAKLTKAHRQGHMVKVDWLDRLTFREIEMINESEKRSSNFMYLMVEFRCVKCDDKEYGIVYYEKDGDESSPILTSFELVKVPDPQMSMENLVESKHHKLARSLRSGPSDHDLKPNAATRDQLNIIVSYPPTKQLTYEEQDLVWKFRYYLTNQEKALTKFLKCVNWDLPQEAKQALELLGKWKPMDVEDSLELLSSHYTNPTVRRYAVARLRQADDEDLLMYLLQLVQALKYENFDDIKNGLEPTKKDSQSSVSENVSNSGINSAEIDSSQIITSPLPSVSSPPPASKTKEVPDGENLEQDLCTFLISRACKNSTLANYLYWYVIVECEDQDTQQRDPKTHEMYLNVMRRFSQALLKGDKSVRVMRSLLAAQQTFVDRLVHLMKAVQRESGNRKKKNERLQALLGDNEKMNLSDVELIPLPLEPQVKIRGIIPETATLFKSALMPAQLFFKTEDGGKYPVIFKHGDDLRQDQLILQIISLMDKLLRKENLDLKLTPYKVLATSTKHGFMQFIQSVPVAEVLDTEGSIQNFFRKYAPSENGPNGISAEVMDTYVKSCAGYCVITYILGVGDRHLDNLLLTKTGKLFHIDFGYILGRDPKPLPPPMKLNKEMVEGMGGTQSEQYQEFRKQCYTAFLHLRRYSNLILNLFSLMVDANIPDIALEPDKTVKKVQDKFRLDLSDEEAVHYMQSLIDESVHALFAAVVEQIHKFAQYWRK

Compound in the assay: CN[C@@H]1C[C@H]2O[C@@](C)([C@@H]1OC)n1c3ccccc3c3c4c(c5c6ccccc6n2c5c31)C(=O)NC4 [staurosporine]
The assay is described as follows: log2 fold change of tryptic peptide abundance, ligand vs vehicle (limited proteolysis) (log2 ratio); higher = more trypsin-susceptible (destabilized). The following applies: ligand concentration: 20 uM; sample: K562 cleared lysate; digestion: 4 min, 22 C (HT-PELSA RT4min, Orbitrap Astral).
Consider “VIM (peptide sequence: MFGGPGTASRPSSSR, peptide start residue: 14) (UniProt P08670)”, for which the log2 fold change was found to be 0.344. Next, “UniProt P61962 (peptide sequence: LMWIPDTK, peptide start residue: 74)”: 0.374; “MAST4 (peptide sequence: LTDFGLSK, peptide start residue: 209) (UniProt O15021)”: -0.745; “GSTP1 (peptide sequence: MPPYTVVYFPVRGR, peptide start residue: 1) (UniProt P09211)”: 0.55. Next, “GEMIN5 (peptide sequence: MLSTFKELFSEK, peptide start residue: 1352) (UniProt Q8TEQ6)”: -1; “RPL4 (peptide sequence: MFAPTKTWR, peptide start residue: 101) (UniProt P36578)”: 0.751. On to “CDK9 (peptide sequence: EGFPITALR, peptide start residue: 57) (UniProt P50750)”, for which the log2 fold change is -1.73. For the target “UniProt Q9NSY1 (peptide sequence: DGVNVVEEEIKK, peptide start residue: 212)”, the log2 fold change was -4.3.

For “BCR (peptide sequence: RAAQAPDGASEPR, peptide start residue: 79) (UniProt P11274)”, the log2 fold change was 0.577.

As to “RBM34 (peptide sequence: NGAQIADGFR, peptide start residue: 263) (UniProt P42696)”, the log2 fold change came out at 0.437. For “EIF4A3 (peptide sequence: ETQALILAPTR, peptide start residue: 106) (UniProt P38919)”, the log2 fold change is 0.375.

As for “ULK3 (peptide sequence: VIELPLRPLLSR, peptide start residue: 230) (UniProt Q6PHR2)”, the log2 fold change is -1.32. On to “LATS1 (peptide sequence: QQSASYIPK, peptide start residue: 1021) (UniProt O95835)”, for which the log2 fold change was -2.87. In the case of “UniProt P19525 (peptide sequence: IGDFGLVTSLK, peptide start residue: 430)”, the log2 fold change was -1.42. For “UniProt Q8NEB9 (peptide sequence: SALMPAQLFFK, peptide start residue: 614)”, the log2 fold change is -0.384. On to “DCUN1D4 (peptide sequence: YAFDFAR, peptide start residue: 144) (UniProt Q92564)”, for which the log2 fold change was 1.53. With “UniProt Q99759 (peptide sequence: SPSAPINWR, peptide start residue: 355)”, the log2 fold change was -2.28. In the case of “ARAF (peptide sequence: IGTGSFGTVFR, peptide start residue: 316) (UniProt P10398)”, the log2 fold change turned out to be 0.439. Consider “UniProt P45983 (peptide sequence: MLVIDASK, peptide start residue: 301)”, for which the log2 fold change is -1.77. In the case of “UniProt Q6A1A2 (peptide sequence: AHPFFESVTWENLHQQTPPK, peptide start residue: 338)”, the log2 fold change is -1.74. For “SRRM2 (peptide sequence: SLSYSPVER, peptide start residue: 2690) (UniProt Q9UQ35)”, the log2 fold change amounted to 0.244.

In the case of “UniProt P62913 (peptide sequence: KLCLNICVGESGDR, peptide start residue: 19)”, the log2 fold change was -0.237. For “SCRN3 (peptide sequence: IMLDNMR, peptide start residue: 369) (UniProt Q0VDG4)” the value was 0.327. Regarding “CAD (peptide sequence: FLSSAAAVSKEHPVVISK, peptide start residue: 1110) (UniProt P27708)”, the log2 fold change is -0.418. In the case of “RFESD (peptide sequence: EYSSVCVGREDDIK, peptide start residue: 14) (UniProt Q8TAC1)”, the log2 fold change was 0.768.

Take “UniProt O75494 (peptide sequence: SFDYNYR, peptide start residue: 133)”: the log2 fold change stood at 0.608. Turning to “INTS12 (peptide sequence: SVSCDNVSK, peptide start residue: 376) (UniProt Q96CB8)”, the log2 fold change turned out to be 1.68. Consider “UniProt O75153 (peptide sequence: VVEEPYTVR, peptide start residue: 118)”, for which the log2 fold change was found to be 0.461. Turning to “SRPK1 (peptide sequence: HFTEDIQTR, peptide start residue: 507) (UniProt Q96SB4)”, the log2 fold change was -1.75.
